# In the supplement of paper PMC10849652:
# About 7,900 targets were measured; listed, in parts, are those with a hit and a random draw of the rest. About 0.6% of all pairs of compound and target were hits. Unmarked numbers belong to inactive results.
# Compound: c1cn2cc(-c3ccc4cn[nH]c4c3)nc(Nc3ccc(N4CCOCC4)cc3)c2n1 [entospletinib]
# Experiment: log2 fold change, soluble protein after heating vs DMSO (PISA); higher = thermal stabilisation; K562 cells, 10 uM, 30 min; active = over 0.2 and 3.5 SD of the protein, either way, in both replicates (recomputed)
# Outline: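 K562 cells (2×10^6 cells/mL) were treated with 10 μM compound for 30 min, and aliquots were heated for 3 min over 48°C-58°C. Pooled aliquots were extracted in PBS with 0.5% NP-40 at 4°C, and the supernatant after 21,000xg for 90 min was measured by TMTpro 16plex LC-MS/MS with channel sums equalised. Reported thermal stability, relative to control samples and from duplicates, is a log2 fold change.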
# Chain of UniProt P52701 (P52701 whole entry, looked up): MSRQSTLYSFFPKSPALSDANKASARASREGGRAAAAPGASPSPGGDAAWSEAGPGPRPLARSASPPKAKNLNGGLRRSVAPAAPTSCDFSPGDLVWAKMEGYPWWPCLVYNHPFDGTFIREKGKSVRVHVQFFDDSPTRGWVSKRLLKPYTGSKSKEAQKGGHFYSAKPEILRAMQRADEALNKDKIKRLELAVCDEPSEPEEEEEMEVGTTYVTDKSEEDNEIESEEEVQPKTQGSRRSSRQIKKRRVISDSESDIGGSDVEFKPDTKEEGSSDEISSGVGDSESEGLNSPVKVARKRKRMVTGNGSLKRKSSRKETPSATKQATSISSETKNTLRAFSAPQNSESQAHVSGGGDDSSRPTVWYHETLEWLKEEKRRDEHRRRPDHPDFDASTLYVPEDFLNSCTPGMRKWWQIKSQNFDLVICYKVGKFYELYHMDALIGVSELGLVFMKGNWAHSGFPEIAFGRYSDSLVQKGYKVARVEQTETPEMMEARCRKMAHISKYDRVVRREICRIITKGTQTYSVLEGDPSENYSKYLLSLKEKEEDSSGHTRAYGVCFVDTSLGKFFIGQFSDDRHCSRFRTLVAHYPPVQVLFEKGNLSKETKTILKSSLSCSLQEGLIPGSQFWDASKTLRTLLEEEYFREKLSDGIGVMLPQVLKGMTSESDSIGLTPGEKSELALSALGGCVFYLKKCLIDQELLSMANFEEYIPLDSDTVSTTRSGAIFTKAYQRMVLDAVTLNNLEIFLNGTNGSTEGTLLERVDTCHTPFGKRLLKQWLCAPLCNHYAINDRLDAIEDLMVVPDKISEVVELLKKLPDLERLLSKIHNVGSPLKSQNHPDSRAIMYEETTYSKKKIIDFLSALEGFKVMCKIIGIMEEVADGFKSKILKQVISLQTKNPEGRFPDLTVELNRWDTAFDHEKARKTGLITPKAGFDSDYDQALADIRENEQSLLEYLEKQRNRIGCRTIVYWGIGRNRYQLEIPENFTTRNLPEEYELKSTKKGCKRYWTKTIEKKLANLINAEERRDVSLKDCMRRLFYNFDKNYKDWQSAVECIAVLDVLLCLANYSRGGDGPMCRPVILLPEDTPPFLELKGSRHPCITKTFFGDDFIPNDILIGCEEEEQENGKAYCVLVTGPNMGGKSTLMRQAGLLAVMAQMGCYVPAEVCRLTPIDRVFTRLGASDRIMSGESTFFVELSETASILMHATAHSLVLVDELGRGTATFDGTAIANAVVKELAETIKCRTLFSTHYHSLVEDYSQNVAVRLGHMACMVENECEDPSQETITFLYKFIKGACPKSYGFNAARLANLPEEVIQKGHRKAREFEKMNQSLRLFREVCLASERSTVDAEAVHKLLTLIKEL
# Chain of UniProt Q6VY07 (Q6VY07 whole entry, looked up): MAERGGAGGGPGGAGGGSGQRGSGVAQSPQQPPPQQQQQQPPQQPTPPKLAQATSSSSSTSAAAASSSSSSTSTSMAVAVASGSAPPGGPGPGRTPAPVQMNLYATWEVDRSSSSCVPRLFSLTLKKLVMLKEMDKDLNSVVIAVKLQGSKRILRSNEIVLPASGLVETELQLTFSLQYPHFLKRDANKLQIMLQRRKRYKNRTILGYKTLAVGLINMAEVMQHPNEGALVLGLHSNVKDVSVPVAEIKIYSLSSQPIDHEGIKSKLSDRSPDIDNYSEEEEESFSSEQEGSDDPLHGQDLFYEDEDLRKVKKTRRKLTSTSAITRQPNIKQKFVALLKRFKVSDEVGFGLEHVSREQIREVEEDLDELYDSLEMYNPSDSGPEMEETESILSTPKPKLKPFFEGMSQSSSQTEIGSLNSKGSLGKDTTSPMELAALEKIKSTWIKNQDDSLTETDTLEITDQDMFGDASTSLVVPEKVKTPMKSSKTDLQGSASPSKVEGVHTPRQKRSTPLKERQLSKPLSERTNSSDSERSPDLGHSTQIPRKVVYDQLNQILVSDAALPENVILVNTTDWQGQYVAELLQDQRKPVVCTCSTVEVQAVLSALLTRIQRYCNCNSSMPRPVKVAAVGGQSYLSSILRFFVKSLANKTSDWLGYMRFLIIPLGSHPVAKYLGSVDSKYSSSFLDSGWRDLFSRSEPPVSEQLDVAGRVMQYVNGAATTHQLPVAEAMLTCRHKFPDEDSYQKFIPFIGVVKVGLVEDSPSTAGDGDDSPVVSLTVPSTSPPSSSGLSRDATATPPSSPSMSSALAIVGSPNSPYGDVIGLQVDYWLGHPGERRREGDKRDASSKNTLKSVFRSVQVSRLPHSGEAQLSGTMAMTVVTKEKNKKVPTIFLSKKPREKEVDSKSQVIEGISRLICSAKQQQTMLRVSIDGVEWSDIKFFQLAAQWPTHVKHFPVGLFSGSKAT
# Chain of UniProt O60361 (O60361 whole entry, looked up): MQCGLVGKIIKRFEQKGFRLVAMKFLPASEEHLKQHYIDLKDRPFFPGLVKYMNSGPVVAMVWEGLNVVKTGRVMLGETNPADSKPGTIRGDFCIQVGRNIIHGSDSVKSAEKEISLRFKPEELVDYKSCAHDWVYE
# Chain of UniProt P03905 (P03905 whole entry, looked up): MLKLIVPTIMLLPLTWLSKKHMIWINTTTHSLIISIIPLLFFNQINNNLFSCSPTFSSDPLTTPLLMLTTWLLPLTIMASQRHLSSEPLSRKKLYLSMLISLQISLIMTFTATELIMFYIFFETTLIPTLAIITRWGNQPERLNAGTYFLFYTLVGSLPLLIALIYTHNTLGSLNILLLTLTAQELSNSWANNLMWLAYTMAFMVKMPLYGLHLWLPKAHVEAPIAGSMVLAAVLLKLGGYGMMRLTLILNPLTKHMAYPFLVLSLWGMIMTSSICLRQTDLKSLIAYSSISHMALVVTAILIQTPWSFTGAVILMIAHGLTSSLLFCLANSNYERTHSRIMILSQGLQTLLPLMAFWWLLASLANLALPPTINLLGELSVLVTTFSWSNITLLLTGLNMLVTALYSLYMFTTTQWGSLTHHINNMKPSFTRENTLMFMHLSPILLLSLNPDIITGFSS
# Chain of UniProt Q8N5F7 (Q8N5F7 whole entry, looked up): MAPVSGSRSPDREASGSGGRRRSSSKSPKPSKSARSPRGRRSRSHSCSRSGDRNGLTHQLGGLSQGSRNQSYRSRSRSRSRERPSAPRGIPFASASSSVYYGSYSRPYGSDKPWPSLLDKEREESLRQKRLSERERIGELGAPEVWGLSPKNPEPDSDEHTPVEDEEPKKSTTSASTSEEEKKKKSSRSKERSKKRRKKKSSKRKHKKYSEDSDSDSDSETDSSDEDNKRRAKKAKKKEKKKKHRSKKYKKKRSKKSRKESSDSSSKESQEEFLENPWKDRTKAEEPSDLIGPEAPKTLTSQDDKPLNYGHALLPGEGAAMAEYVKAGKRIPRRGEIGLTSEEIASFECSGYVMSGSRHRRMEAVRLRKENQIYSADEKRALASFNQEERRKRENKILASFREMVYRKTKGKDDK
# Chain of UniProt O43181 (O43181 whole entry, looked up): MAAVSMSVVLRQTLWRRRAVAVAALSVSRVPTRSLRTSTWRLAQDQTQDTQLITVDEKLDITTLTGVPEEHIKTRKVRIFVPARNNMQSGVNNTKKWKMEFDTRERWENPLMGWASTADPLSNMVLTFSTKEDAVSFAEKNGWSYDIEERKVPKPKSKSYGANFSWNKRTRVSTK
# Chain of UniProt Q8N4C8 (Q8N4C8 whole entry, looked up): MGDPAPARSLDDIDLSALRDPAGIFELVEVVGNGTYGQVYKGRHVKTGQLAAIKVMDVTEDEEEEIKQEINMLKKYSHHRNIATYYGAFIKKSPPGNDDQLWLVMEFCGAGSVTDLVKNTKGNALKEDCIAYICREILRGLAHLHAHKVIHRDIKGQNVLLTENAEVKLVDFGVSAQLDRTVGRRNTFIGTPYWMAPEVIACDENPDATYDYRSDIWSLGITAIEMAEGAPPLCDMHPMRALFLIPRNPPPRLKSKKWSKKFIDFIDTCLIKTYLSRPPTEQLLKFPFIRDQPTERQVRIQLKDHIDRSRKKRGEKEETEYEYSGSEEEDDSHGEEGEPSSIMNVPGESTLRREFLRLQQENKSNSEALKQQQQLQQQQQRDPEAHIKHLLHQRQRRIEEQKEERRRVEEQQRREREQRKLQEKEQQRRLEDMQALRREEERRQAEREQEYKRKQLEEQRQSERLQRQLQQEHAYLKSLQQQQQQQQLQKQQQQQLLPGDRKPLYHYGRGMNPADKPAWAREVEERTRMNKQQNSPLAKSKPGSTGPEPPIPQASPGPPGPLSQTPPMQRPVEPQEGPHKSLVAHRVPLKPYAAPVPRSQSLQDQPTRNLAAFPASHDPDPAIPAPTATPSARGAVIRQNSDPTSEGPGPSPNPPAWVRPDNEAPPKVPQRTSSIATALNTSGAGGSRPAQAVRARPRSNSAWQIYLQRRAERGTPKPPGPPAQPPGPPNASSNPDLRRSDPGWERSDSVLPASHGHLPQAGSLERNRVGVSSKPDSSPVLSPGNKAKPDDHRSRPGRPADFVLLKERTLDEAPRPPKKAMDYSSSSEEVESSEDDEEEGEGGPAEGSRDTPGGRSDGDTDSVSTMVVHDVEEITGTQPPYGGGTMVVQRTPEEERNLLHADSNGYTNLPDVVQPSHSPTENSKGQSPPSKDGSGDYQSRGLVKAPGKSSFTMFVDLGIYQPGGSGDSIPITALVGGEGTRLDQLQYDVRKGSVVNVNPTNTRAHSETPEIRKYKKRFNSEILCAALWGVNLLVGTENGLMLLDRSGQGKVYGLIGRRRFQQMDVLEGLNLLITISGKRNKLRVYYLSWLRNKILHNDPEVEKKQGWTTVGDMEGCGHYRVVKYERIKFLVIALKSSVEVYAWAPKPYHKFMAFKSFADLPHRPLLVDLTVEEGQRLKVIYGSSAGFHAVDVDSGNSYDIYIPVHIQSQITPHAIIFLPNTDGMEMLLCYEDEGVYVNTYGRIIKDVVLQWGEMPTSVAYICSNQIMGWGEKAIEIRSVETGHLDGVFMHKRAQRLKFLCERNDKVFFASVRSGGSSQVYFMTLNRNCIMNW
# Chain of UniProt Q96DE0 (Q96DE0 whole entry, looked up): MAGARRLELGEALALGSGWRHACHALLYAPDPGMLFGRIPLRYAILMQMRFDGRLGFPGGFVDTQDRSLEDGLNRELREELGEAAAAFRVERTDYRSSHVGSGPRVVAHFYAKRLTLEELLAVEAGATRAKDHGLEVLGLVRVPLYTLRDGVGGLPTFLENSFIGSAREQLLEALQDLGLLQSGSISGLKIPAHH
row,Target,log2 fold change
1,NDUFA4 (UniProt O00483),0.025
2,NOP2 isoform 4 (UniProt P46087),0.147
3,NOP56 (UniProt O00567),-0.012
4,NNT (UniProt Q13423),-0.042
5,NME2P1 (UniProt O60361),-0.571
6,NDUFA6 (UniProt P56556),-0.041
7,"NA, A0A494C071",-0.105
8,MTMR14 (UniProt Q8NCE2),-0.061
9,MT-ND4 (UniProt P03905),0.022
10,NOL7 (UniProt Q9UMY1),0.033
11,NUDT6 (UniProt P53370),0.127
12,MINK1 (UniProt Q8N4C8),-0.026
13,MSH6 (UniProt P52701),-0.053
14,MRPS5 (UniProt P82675),0.044
15,NDUFS8 (UniProt O00217),-0.012
16,MRPL46 (UniProt Q9H2W6),0.025
17,OTUD6B (UniProt Q8N6M0),-0.028

row,Target,log2 fold change
1,MYL12B (UniProt O14950),-0.03
2,NAP1L1 (UniProt B7Z9C2),-0.081
3,NPEPPS (UniProt P55786),-0.007
4,NUDT1 (UniProt P36639),0.018
5,NISCH (UniProt Q9Y2I1),0.045
6,NUMA1 (UniProt Q14980),0.049
7,NOL11 (UniProt Q9H8H0),-0.05
8,NUDT16 (UniProt Q96DE0),0.044
9,NKAP (UniProt Q8N5F7),-0.144
10,MMADHC (UniProt Q9H3L0),0.158
11,NDUFS4 (UniProt O43181),0.069
12,NASP (UniProt P49321),-0.007
13,PACS1 (UniProt Q6VY07),0.046
14,MSANTD2 (UniProt Q6P1R3),-0.364
15,MSL1 (UniProt Q68DK7),-0.078
16,NMRAL1 (UniProt Q9HBL8),0.135
17,NUP98 (UniProt P52948),0.003
